Bioassay records (PubChem)
Compounds with a hit are over-represented: about 12% of the library has one in this group of screens.
WT yeast gro inh – growth inhibition of WT yeast, mitochondrial fusion screen. mitochondrial fusion phenotypic screen, WT strain. inhibition, % at 10 µM. hit rate 2.1% among 190,000; in the data active = inhibition above about 58%; tested in S. cerevisiae
Lmaj promast – Leishmania major promastigote growth inhibition | Leishmania major promastigotes, resazurin fluorescence viability | inhibition, % at 10 µM | hit rate 9% among 200,000 | AID 1063; in the data active = inhibition above about 50%;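 also: promastigotes grown with compound for 44 hours at 28 °C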
Arbovirus anti – antivirals against arbovirus infection. inhibition, % at 10 µM. hit rate 0.37% among 200,000. arbovirus infection cell-based antiviral screen; in the data active = inhibition above about 30%
CHOP inhibitor – CHOP inhibition in unfolded protein response; CHO-K1 CHOP-promoter luciferase, tunicamycin-induced, 15-18 h; inhibition, % at 10 µM; hit rate 3.8% among 220,000;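 active = compounds that reduced the stress-induced luciferase reporter signal by more than about 70% of percent inhibition, limit read from the data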
Large screens that a line does not name were inactive.

Cc1ccc2nc(-c3ccc(NC(=O)CN4C(=O)NC(C)(c5ccc(OC(F)F)cc5)C4=O)cc3)sc2c1 (stereo not drawn)	CHOP inhibitor 76
O=C(Nc1ccccc1SCC1CSc2nc3ccccc3c(=O)n21)c1ccccc1 (stereo not drawn)	none
CC(=O)c1ccc(NS(=O)(=O)c2ccc(N/C=C/C(=O)c3ccc(F)cc3)cc2)cc1	none (no result: WT yeast gro inh, Lmaj promast, Arbovirus anti)
Cc1ccccc1NC(=O)CNC(=O)c1ccc(C(F)(F)F)cc1	Lmaj promast 62.1
CCOC(=O)C1=C(C)n2c(s/c(=C3\C(=O)Nc4ccccc43)c2=O)=NC1c1ccc(OC)cc1 (stereo not drawn)	CHOP inhibitor 78
COc1ccc(CC(=O)N/N=C(\C)CC(=O)NCc2ccco2)cc1OC	none (no result: WT yeast gro inh, Lmaj promast, Arbovirus anti)
c1csc(-c2nc3c4ccccc4c4ccccc4c3[nH]2)c1	WT yeast gro inh 80
CC(C)Cc1cc(C(=O)Nc2sc3c(c2C#N)CCCC3)no1	CHOP inhibitor 77.4
COc1ccc(S(=O)(=O)NCC(c2cccnc2)N2CCN(c3ccccc3OC)CC2)cc1C (stereo not drawn)	Lmaj promast 98
Cc1cc([N+](=O)[O-])nn1Cc1ccc(C(=O)N/N=C/c2ccc(N(C)C)cc2)cc1	none (no result: WT yeast gro inh, Lmaj promast, Arbovirus anti)
CN(c1ccc(C(=O)N2CCCCC2)cc1)S(C)(=O)=O	CHOP inhibitor 79
CC(C)C(=O)N1CCN(c2ccc([N+](=O)[O-])cc2Cl)CC1	Lmaj promast 50.0
NS(=O)(=O)c1ccc(CCNC(=O)COC(=O)/C=C/c2ccc(Cl)cc2)cc1	none
O=C(O)c1ccc(Sc2nnc3ccccn23)c([N+](=O)[O-])c1	none (no result: WT yeast gro inh, Lmaj promast, Arbovirus anti)
CCN=C1SC(CC(=O)Nc2ccc(N3CCOCC3)cc2)C(=O)N1CC (stereo not drawn)	none
CCCc1cc(=O)[nH]c(SCCCCN2C(=O)c3ccccc3C2=O)n1	none
O=C(NC1=C(Nc2ccc(Cl)cc2)C(=O)c2ccccc2C1=O)c1ccccc1	WT yeast gro inh 79.3, Lmaj promast 77.7
Cc1ccc(S(=O)(=O)c2cnc(-c3ccccc3)nc2Oc2ccccc2)cc1	none
O=C(NC1CCCc2ccccc21)C12CC3CC(CC(O)(C3)C1)C2 (stereo not drawn)	none
Cc1cccc(N=Nc2ccc(O)c3ncccc23)c1	WT yeast gro inh 65, Lmaj promast 100, CHOP inhibitor 105
COc1cc(OC)cc(C(=O)NCC(=O)OCC(=O)/C=C2/N(C)c3ccccc3C2(C)C)c1	none
COc1ccc(Sc2nnc(-c3ccccc3)cc2C#N)cc1	CHOP inhibitor 90
O=C(CN(c1cccc([N+](=O)[O-])c1)S(=O)(=O)c1ccccc1)NCc1ccccc1	Lmaj promast 96
O=C(CSc1nnnn1-c1ccccc1)Nc1nc(-c2ccccc2)ns1	CHOP inhibitor 86
CN1C(=O)/C(=C/c2cccc(Cl)c2)Sc2ccc(C(=O)NCc3cccnc3)cc21	none
COC(=O)c1sccc1NC(=O)Nc1cccc(Cl)c1Cl	CHOP inhibitor 84
COc1ccc(S(=O)(=O)Nc2ccc3c(c2)OCCO3)cc1Cl	Lmaj promast 71 (no result: WT yeast gro inh)
COc1ccc(-c2nc(CSCC(=O)N3CCN(c4cccc(C)c4)C(C)C3)c(C)o2)cc1OC (stereo not drawn)	CHOP inhibitor 76
COc1ccc(C2CC(=O)c3cnc(Nc4cc(C)cc(C)c4)nc3C2)cc1 (stereo not drawn)	WT yeast gro inh 69
O=C(c1cc2c(s1)CCCC2)N1CCN(S(=O)(=O)c2ccccc2C(F)(F)F)CC1	Lmaj promast 77
Cc1nn(-c2ccccc2)c(N2CCCC2)c1/C=N/O	Lmaj promast 72
COC(=O)CCCC(=O)N1CCCC(CNS(=O)(=O)c2ccc(OC)cc2)C1 (stereo not drawn)	none
Cc1cccc(-n2c(C)cc(/C=N\NC(=O)c3ccco3)c2C)c1	none
CCCCNc1nc(=S)[nH]c2cc(OC)c(OC)cc12	none
CC(C)CCN1CCN(Cc2cccc3cccnc23)CC1CCO (stereo not drawn)	none
Cc1ccc(C(=O)N[C@H](C(=O)OCc2cc(=O)oc3cc(C)ccc23)C(C)C)cc1	none
Cc1ccc(C)c(Cn2c(O)c(N=NC(=S)Nc3ccccc3F)c3ccccc32)c1	Lmaj promast 96
COc1ccc(CC(=O)Nc2cccc(-c3nnc(-c4ccccc4)o3)c2)cc1OC	none (no result: CHOP inhibitor)
CCCCc1nnc(NC(=O)C(C)Sc2nc(C)cc(=O)[nH]2)s1 (stereo not drawn)	none
Cc1cc(Cl)ccc1Oc1nc(-c2ccccc2)ncc1S(C)(=O)=O	CHOP inhibitor 79
O=C(CN1CCC(N2CCCCC2)CC1)N1CCCc2ccccc21	Lmaj promast 64
Cc1ccc(C(C(=O)NC2CCCCC2)N(C(=O)Cc2c[nH]c3ccccc23)c2ccccc2)o1 (stereo not drawn)	none
c1ccc(Cc2noc(CN3CCCN(C4Cc5ccccc5C4)CC3)n2)cc1	Lmaj promast 92.4
COc1ccc(OC)c(-c2cc(C(=O)Nc3c(C)nn(Cc4ccc(Cl)cc4)c3C)no2)c1	Lmaj promast 52
O=Cc1ccccc1OCCOc1ccc([N+](=O)[O-])cc1	Lmaj promast 52.0
CC(C)N(Cc1ccccc1)C(=S)NCc1ccccc1	none
c1ccc(CN(Cc2ccco2)C(c2ccncc2)c2nnnn2C2CCCC2)cc1 (stereo not drawn)	Lmaj promast 95
COC(=O)Oc1ccc(/C=C/C(=O)OC(C)C)cc1OC(=O)OC	Lmaj promast 80
CCC/C(O)=N\S(=O)(=O)c1ccc(N=NN(C)C)cc1	none
CCCCOc1cccc(C(=O)NNC(=S)NC2CCCCC2)c1	none
Cn1c(O)c(C=Nc2ccc(Br)cc2)sc1=O	none
Cc1cccc(N2C(=O)CC(N3CCN(Cc4ccc5c(c4)OCO5)CC3)C2=O)c1 (stereo not drawn)	none
CC(=O)NC1C(=O)N=C(SCC(=O)Nc2c(C)cccc2C)NC1=O (stereo not drawn)	none
CN1/C(=C\C(=O)COC(=O)c2ccc([N+](=O)[O-])o2)C(C)(C)c2ccccc21	WT yeast gro inh 94.4, Lmaj promast 81.1
CC(=O)c1ccc(N2CCN(C(=O)c3ccc(Cn4c(=S)[nH]c5ccc(N6CCOCC6)cc5c4=O)cc3)CC2)cc1	Lmaj promast 98
COc1c(F)c(F)c(C(=O)Nc2ccccc2N2CCN(C(=O)C(C)C)CC2)c(F)c1F	Lmaj promast 51
CCN(CC)S(=O)(=O)c1cc(NC(=O)C(C)N2CCc3ccccc32)ccc1C (stereo not drawn)	none
C[C@@H]1C=C(C(=O)NCc2ccccc2)O[C@H](OCc2ccc(CO)cc2)C1	none
CCc1c(C)sc(NC(=O)c2cc(-c3ccc(OC)c(OC)c3)on2)c1C#N	CHOP inhibitor 83
O=[N+]([O-])c1ccc(OCCn2cnc3ccccc32)cc1	none
O=[N+]([O-])c1ccc(-c2ccc(/C=N/c3c(-c4ccco4)nc4ccccn34)o2)c(Cl)c1	CHOP inhibitor 79
COC(=O)CSc1nc2cc(OC)ccc2cc1C#N	none
CC1=NN(c2nc(-c3ccc(C)cc3)cs2)C(=O)C1N=Nc1cccc(C)c1 (stereo not drawn)	Lmaj promast 86
CCN(CC)S(=O)(=O)c1ccc(-c2ccc(S(=O)(=O)N(CC)CC)cc2)cc1	none
O=C(CCNC(=O)c1ccco1)Nc1ccc(N2CCOCC2)cc1	none
